# The full list was thinned out, with hits kept by preference.
# CHX counter – counter-screen hit for Shiga toxin inhibitors, cycloheximide | max response, % | AID 2314 | cell reporter, cycloheximide protein synthesis inhibition counterscreen | actives 12% (n = 300,000); in the data active means max response mostly above about 13%, no sharp cut-off; inactive means mostly below about 14%; further: read at 38.3 µM for the half of the compounds with a filed dose; 0% is about no effect
# Tb PYK inh – blocks Trypanosoma brucei pyruvate kinase; Q57TT1; TbPYK enzyme, Kinase-Glo Plus ATP luminescence, 45 min; Potency, µM (highest dose often 76.8 µM), for the others: at the highest dose activity, negative = inhibition, actives largely listed as inhibitors; actives 0.12% (n = 410,000); AID 624173; further: potency means the concentration at half of the fitted maximal effect; on the % scale 0 is the no-effect control and ±100 the full control effect; nearly all actives have a fitted effect of over 50% in size
#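 Enzyme and substrate buffer are dispensed first and compound is pin-transferred. ADP at 130 uM final then starts the reaction, which runs 45 min at room temperature. Detection reagent is added for 10 min before luminescence is imaged.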
# Shiga toxin inh – Shiga toxin inhibition; Vero cells, Shiga toxin protein synthesis inhibition reporter; inhibition, % at 38.7 µM; actives 9.2% (n = 290,000); in the data active means inhibition mostly above about 28%, no sharp cut-off; inactive means mostly below about 43%; further: 0% is about no effect
# FBPA Giardia inh – blocks Giardia fructose-bisphosphate aldolase activity | Potency, µM (top dose mostly 59.6 µM), for the others: at the highest dose activity, negative = inhibition, actives largely listed as inhibitors | purified Giardia FBPA | A8B2U2 | actives 0.71% (n = 290,000); further: potency means the concentration at half of the fitted maximal effect; on the % scale 0 is the no-effect control and ±100 the full control effect; nearly all actives have a fitted effect of over 55% in size
#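 Giardia FBPA (40 nM reagent) was preincubated 10 min at RT with compound (up to 57.5 uM final), then substrate plus GAPDH/TPI/NAD/arsenate coupling system with diaphorase/resazurin was added; resorufin fluorescence (525/598 nm) was read after 20 min.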
# Sm TGR block – S. mansoni TGR enzyme inhibition; Potency, µM (highest dose often 114 µM), without a hit: at the top dose activity change, negative = inhibition, usual class: inhibitors; actives 3% (n = 360,000); AID 485364; Q962Y6; purified TGR, DTNB reduction, TNB absorbance 405 nm; further: potency means the concentration at half of the fitted maximal effect; on the % scale 0 is the no-effect control and ±100 the full control effect; nearly all actives have a fitted effect of over 60% in size
#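 Kinetic colorimetric format: TGR-catalysed, NADPH-driven DTNB reduction monitored via TNB absorbance. Enzyme dispensed at 20 nM; compound exposure 15 min at room temperature before reaction start.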
# LmPK inhibitor – inhibitors of Leishmania mexicana pyruvate kinase; Potency, µM (highest dose often 57.5 µM), for inactives: top-dose activity change, negative = inhibition, most hits filed as inhibitors; Q27686; AID 1721; actives 0.37% (n = 290,000); purified LmPK, Kinase-Glo ATP luminescence, 1 h; further: potency means the concentration at half of the fitted maximal effect; on the % scale 0 is the no-effect control and ±100 the full control effect
# Target sequence (Q27686 whole entry, looked up): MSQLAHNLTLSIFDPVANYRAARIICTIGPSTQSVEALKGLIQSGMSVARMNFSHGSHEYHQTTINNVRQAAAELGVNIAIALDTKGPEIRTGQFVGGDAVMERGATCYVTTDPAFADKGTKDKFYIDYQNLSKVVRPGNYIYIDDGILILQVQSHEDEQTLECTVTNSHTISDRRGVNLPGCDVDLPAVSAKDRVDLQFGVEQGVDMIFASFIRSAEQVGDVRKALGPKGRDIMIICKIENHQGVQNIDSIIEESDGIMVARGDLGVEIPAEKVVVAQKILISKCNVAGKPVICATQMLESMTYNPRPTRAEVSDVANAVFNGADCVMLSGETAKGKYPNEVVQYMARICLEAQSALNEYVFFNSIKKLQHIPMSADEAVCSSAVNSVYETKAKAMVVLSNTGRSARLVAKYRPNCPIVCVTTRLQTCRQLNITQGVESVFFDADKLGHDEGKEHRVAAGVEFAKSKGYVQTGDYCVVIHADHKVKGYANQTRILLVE
#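 Purified LmPK (0.1 nM) with 0.5 mM PEP and 0.1 mM ADP in imidazole buffer pH 7.2 with MgCl2/KCl, 1 h at room temperature. ATP formed was read by luciferase luminescence and normalized to no-enzyme and uninhibited controls.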
# Active calls of the source: *; u = inconclusive; x = not tested or not shown; + = active, no number; ! = a repeat was not active; [ ] = dose if it differs, or a comment. Unless noted, the call rests on the fitted dose curve; in most records, active means well fitted curve in the direction sought with a large enough effect; inconclusive means small, poorly fitted or top-dose-only effect, or another doubt; inactive means no such curve, though single readings can be large; an effect the other way counts as inactive or inconclusive.
SMILES,CHX counter,Tb PYK inh,Shiga toxin inh,FBPA Giardia inh,Sm TGR block,LmPK inhibitor
Cc1cccc(C)c1NC(=O)c1ccc2c(c1)CCN2S(C)(=O)=O,-1.9,-7.0%,-7.3,-0.1%,-15.7%,-1.7%
O=C(O)c1ccc(CSc2nnc(-c3ccco3)o2)cc1,-6.4,1.8%,5.5,23.9%,-5.5%,10.3%
Cc1ccc(C(=O)NCCc2c[nH]c3ccccc23)s1,51.7*,-0.7%,85.4*,x,1.7%,-0.1%
Cc1onc(C(=O)Nc2cccnc2Cl)c1[N+](=O)[O-],16.7,-2.8%,-1.6,-5.8%,-21.4%,-0.6%
N#Cc1cccc(NC(=O)CC2CCCC2)c1,12.8,-1.8%,20.5,-9.2%,4.1%,11.9%
O=C(NC1CC1)C1=C[C@H](C2CCCCC2)C[C@H](OCc2ccc(CO)cc2)O1,12.7*,1.8%,35.3*,-16.2%,-4.5%,2.0%
Nc1ncc(Br)cc1N=Cc1ccccc1,74.7*,-4.9%,27.3*,1.12µM*,u,-2.8%
COc1ccccc1Nc1nc(C)cs1,21.8*!,-12.8%,85.4*!,-6.4%,-15.3%,0.0%
OC1(c2ccc(Cl)c(C(F)(F)F)c2)CCN(CCCC(c2ccc(F)cc2)c2ccc(F)cc2)CC1,-16.3,-10.0%,-15.3,-13.5%,x,x
Cc1cc(C(=O)CSc2n[nH]c(N)n2)c(C)n1-c1ccc(F)cc1,40.3*,-1.8%,61.3*,-4.2%,-18.6%,-3.5%
COc1ccc(/C=N/OC(=O)Nc2ccccc2OC)cc1,42.4*,-2.1%,93.9*,-0.3%,9.0%,u
CC(=O)N=c1sc2ccccc2n1C,12.9,-1.3%,-2.4,-1.3%,-24.2%,-1.3%
Cc1nn(-c2ccccc2)c(Cl)c1/C=C/C(=O)c1ccccc1,19.1*,13.7%,45.5,-0.8%,-0.5%,-1.7%
Cc1cc(NC(=O)C2CCCCC2)ncc1NC(=O)c1ccccn1,23.2,-4.7%,42.7,-8.3%,x,-15.2%
O=C(CSc1cccc[n+]1[O-])Nc1cc(S(=O)(=O)N2CCOCC2)ccc1Cl,-1.7,-5.4%,13.0,0.8%,1.3%,-3.3%
O=c1nc2c(-c3ccccc3F)n[nH]n2c2ccccc12,20.3*,4.7%,80.2*,-15.5%,1.2%,-13.9%
CC(=O)c1ccc(NC(=O)c2ccn(C(=O)OCC(C)C)n2)cc1,70.7*,-4.6%,55.8*,3.0%,0.3%,-9.1%
Cc1cc(C)cc(C(=O)NCC(=O)NCc2ccc(S(N)(=O)=O)cc2)c1,-0.1,-10.4%,17.8,-0.1%,23.9%,0.3%
O=C(Nc1ccc(Cl)cc1)N1CCSc2ccccc21,34.5*,-12.5%,27.3,-15.1%,9.2%,-0.8%
COc1ccc(CCNC(=O)Cn2c(=O)c3cccn3c3ccc(F)cc32)c(OC)c1,x,-0.9%,x,x,2.8%,x
C#CCCOC(=O)Nc1ccccc1,+,4.2%,21.5,-1.4%,14.1%,-1.5%
O=c1cc(-c2ccccc2)oc2ccccc12,x,4.3%,x,x,0.6%,x
COc1ccnc(Oc2cc(Cl)cc(Cl)c2)c1C#N,1.5,-2.4%,-13.8,1.3%,8.1%,3.3%
Fc1ccc(C2=CC(c3cccs3)n3nnnc3N2)cc1 (configuration not stated),27.1*,0.1%,58.8*,3.3%,2.7%,-0.7%
COC(=O)c1ccc(COc2ccc(/C=N/N3CCN(C)CC3)cc2)cc1,55.6*,2.4%,155.2*,6.6%,5.1%,3.1%
Cn1nnnc1SCC(=O)c1ccco1,18.9,-6.2%,-5.6,-7.9%,4.4%[11.4 µM],3.2%
O=C(Nc1ccc2c(c1)CCC2)c1cnc(Cl)c(Cl)c1,67.3*,-2.6%,103.3*,-3.5%,-1.8%,-6.1%
CCOC(=O)CSc1nc(C)c2cc(C)c(C)cc2n1,24.6,-1.4%,14.3,-0.2%,-11.4%,4.7%
COc1nc(-c2ccc(C)cc2)ccc1-c1noc(-c2cccnc2)n1,-1.7,-5.1%,7.6,-1.4%,10.9%,-0.7%
c1ccc2c(c1)ncn2-c1cncnc1,x,-7.8%,x,x,x,x

# Screens deposited in PubChem BioAssay by National Center for Advancing Translational Sciences (NCATS).
